# Activity calls are given as the source filed them.
# Experiment: probe aLefty1 binding on compound microarray – biochemical, small-molecule microarray, 635/667 nm fluorescence, primary screen (AID 1153);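 further: score merges spot fluorescence with signal-to-noise ratio from the scanned slide images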
# Conditions: higher = more signal
row,Compound,composite z-score
1,CC(=O)OC[C@H]1O[C@@H](ON=C(C)C)[C@H](OC(C)=O)[C@@H](OC(C)=O)[C@@H]1OC(C)=O,0.145
2,CC(C)=CCCC(C)=CCON=C1[C@H]2CCn3c(=O)n(-c4ccccc4)c(=O)n3[C@H]2[C@H](O)[C@@H]2O[C@H]12,0.688
3,COC(=O)CC=C[C@@H](C)[C@@H](C=NOC[C@@H](C)[C@H](OCc1ccccc1)C(C)C)OC,-0.29
4,CCOC(=O)CCN1C(=O)[C@H]2[C@H]3[C@H](O)[C@H](O)CC(=NO[C@@H]4O[C@H](CO)[C@@H](O)[C@H](O)[C@H]4O)[C@@H]3CC[C@H]2C1=O,0.121
5,COC(=O)[C@H](C)NC(=O)CCC1CC(OC(=O)NCc2ccc3c(c2)OCO3)CC2(CCCC(COC(=O)NCCc3ccc(Cl)cc3)O2)O1 (some centres not stated),-0.101
6,CC(CCN1CCCc2nc(C)c(C)cc21)=NOC[C@@H](O)COCc1ccco1,1.95
7,CC(CCN1CCCCc2nc(C)c(C)cc21)=NO[C@@H](C)c1cc(-c2c(C)cc(C)cc2C)no1,-0.196
8,C[C@H]1CC[C@@H](C(=O)O)N[C@@H]1c1ccc(C#Cc2ccccc2)cc1,-0.101
9,COc1ccc(O[C@H]2C=C[C@@H](c3ccccc3)O[C@@H]2COC(=O)NCc2cccc3ccccc23)cc1,-0.0046
10,CC(C)CON=C1C[C@@H](O)[C@@H](O)[C@@H]2[C@@H]3C(=O)N(C(C)(C)C)C(=O)[C@@H]3CC[C@@H]12,-0.268
11,CC(C)CON=C1[C@H]2CCn3c(=O)n(C)c(=O)n3[C@H]2[C@H](O)[C@@H]2O[C@H]12,-0.0559
12,CCOC(=O)CCN1C(=O)[C@H]2[C@H]3[C@H](O)[C@H](O)CC(=O)[C@@H]3CC[C@H]2C1=O,-0.407
13,CC1(C)O[C@H]2OC([C@H](O)CON3C(=O)c4ccccc4C3=O)[C@H](O)[C@H]2O1 (some centres not stated),-0.352
14,COc1cccc([C@H](O)Cn2cc(-c3ccc(CON=C(C)C)cc3)nn2)c1,-0.103
15,COCC#Cc1ccc([C@@H]2N[C@H](C(=O)O)CC[C@H]2C)cc1,-0.194
16,O=C1C[C@H](c2ccccc2)[C@H](c2ccc(Br)cc2)O1,-0.464
17,CCCNC(=O)OC[C@H]1O[C@H](CCON=C[C@@H](NS(=O)(=O)c2ccc(C)cc2)[C@H](C)C=CCC(=O)OC)C=C[C@@H]1Oc1ccc(OC)cc1,0.0633
18,CCOC(=O)[C@H](Cc1ccccc1)NC(=O)CCC1CC(OC(=O)NCCc2ccc(F)cc2)CC2(CCCC(COC(=O)NCCOc3ccccc3)O2)O1 (some centres not stated),0.0594

row,Compound,composite z-score
1,C=CC[C@@H]1C=C[C@H](Oc2ccc(C)cc2)[C@@H](COC(=O)NCc2cccc3ccccc23)O1,-0.0501
2,O=C1C2=CC[C@H]3C(=O)N(C[C@@H]4CCCO4)C(=O)[C@H]3[C@H]2[C@H](O)[C@@H]2O[C@H]12,-0.0969
3,CSCC[C@@H]1NC(=O)CC=C[C@@H](C)COC(=O)[C@H](C)COC1=O,-0.321
4,COC(=O)[C@H](Cc1ccccc1)NC(=O)[C@@H](C)CO,0.174
5,O=C1[C@H]2[C@H]3[C@H](O)[C@H](O)CC(=NOCc4ccccc4)[C@@H]3CC[C@H]2C(=O)N1c1cccc(Oc2ccccc2)c1,0.082
6,CC(C)C(=O)N[C@H]1CCCN1C(=O)C=Cc1ccccc1,0.271
7,CCN1C(=O)[C@H]2[C@H]3[C@H](O)[C@H](O)CC(=NOCC(C)C)[C@H]3CC[C@H]2C1=O,-0.0658
8,C#CCCCON=C1[C@H]2CCn3c(=O)n(Cc4cc5c(cc4Cl)OCO5)c(=O)n3[C@H]2[C@H](O)[C@@H]2O[C@H]12,-0.101
9,COC(=O)[C@H](C)NC(=O)CCC1CC(OC(=O)NCc2cccc3ccccc23)CC2(CCCC(COC(=O)NCCOc3ccccc3)O2)O1 (some centres not stated),-0.186
10,CO[C@H]1COC(=O)CC=C[C@@H](C)COC(=O)[C@H]2CCCN2C(=O)CC=C[C@H]1C,-0.217
11,O=C1C[C@@H](O)[C@@H](O)[C@@H]2[C@@H]3C(=O)N(C4CCCCC4)C(=O)[C@@H]3CC[C@@H]12,-0.395
12,CN1CCc2nc(-c3ccccc3)c(-c3ccccc3)cc2C1,-0.0748
13,CC(CCC(=O)OC[C@H]1O[C@H](C#Cc2ccccc2)C=C[C@@H]1Oc1ccc(C)cc1)=NOC(C)CN1CCCCc2nc(C)c(C)cc21 (some centres not stated),-0.191
14,CO[C@@H]1C=CCC(=O)N[C@@H](C)C(=O)OC[C@@H](OC)[C@H](C)C=CCC(=O)OC[C@H]1C,-0.149
15,CO[C@@H]1[C@H](O)CO[C@H]1C=Cc1ccccc1,-0.0559
16,CO[C@H]1COC(=O)[C@H](CCSC)NC(=O)CC=C[C@@H](C)[C@H](OC)COC(=O)[C@@H](OCc2ccccc2)C=C[C@@H]1C,-0.173
17,COc1ccc(OC[C@H]2CN3[C@@H](CC[C@@H](C)[C@@H]3c3ccc(Br)cc3)C(=O)O2)cc1,0.0861
18,COc1ccc(O[C@H]2C=C[C@@H](c3ccccc3)O[C@@H]2CO)cc1,-0.0501

# Experiment: plasmodial surface anion channel blockers, osmotic lysis – cell-based, P. falciparum Indochina, OD700, 1 h, primary screen (AID 1154)
# Conditions: P. falciparum Indochina infected RBC osmotic lysis, higher = more signal, called active from +8 up or from −8 down
row,Compound,z-score
1,CC(=O)OC[C@H]1O[C@@H](ON=C(C)C)[C@H](OC(C)=O)[C@@H](OC(C)=O)[C@@H]1OC(C)=O,0.421 (inactive)
2,CC(C)=CCCC(C)=CCON=C1[C@H]2CCn3c(=O)n(-c4ccccc4)c(=O)n3[C@H]2[C@H](O)[C@@H]2O[C@H]12,4.93 (inactive)
3,COC(=O)CC=C[C@@H](C)[C@@H](C=NOC[C@@H](C)[C@H](OCc1ccccc1)C(C)C)OC,2.17 (inactive)
4,CCOC(=O)CCN1C(=O)[C@H]2[C@H]3[C@H](O)[C@H](O)CC(=NO[C@@H]4O[C@H](CO)[C@@H](O)[C@H](O)[C@H]4O)[C@@H]3CC[C@H]2C1=O,3.62 (inactive)
5,COC(=O)[C@H](C)NC(=O)CCC1CC(OC(=O)NCc2ccc3c(c2)OCO3)CC2(CCCC(COC(=O)NCCc3ccc(Cl)cc3)O2)O1 (some centres not stated),2.17 (inactive)
6,CC(CCN1CCCc2nc(C)c(C)cc21)=NOC[C@@H](O)COCc1ccco1,3.52 (inactive)
7,CC(CCN1CCCCc2nc(C)c(C)cc21)=NO[C@@H](C)c1cc(-c2c(C)cc(C)cc2C)no1,3 (inactive)
8,C[C@H]1CC[C@@H](C(=O)O)N[C@@H]1c1ccc(C#Cc2ccccc2)cc1,0.0311 (inactive)
9,COc1ccc(O[C@H]2C=C[C@@H](c3ccccc3)O[C@@H]2COC(=O)NCc2cccc3ccccc23)cc1,2.71 (inactive)
10,CC(C)CON=C1C[C@@H](O)[C@@H](O)[C@@H]2[C@@H]3C(=O)N(C(C)(C)C)C(=O)[C@@H]3CC[C@@H]12,0.778 (inactive)
11,CC(C)CON=C1[C@H]2CCn3c(=O)n(C)c(=O)n3[C@H]2[C@H](O)[C@@H]2O[C@H]12,-0.399 (inactive)
12,CCOC(=O)CCN1C(=O)[C@H]2[C@H]3[C@H](O)[C@H](O)CC(=O)[C@@H]3CC[C@H]2C1=O,0.781 (inactive)
13,CC1(C)O[C@H]2OC([C@H](O)CON3C(=O)c4ccccc4C3=O)[C@H](O)[C@H]2O1 (some centres not stated),-0.36 (inactive)
14,COc1cccc([C@H](O)Cn2cc(-c3ccc(CON=C(C)C)cc3)nn2)c1,25.6 (active)
15,COCC#Cc1ccc([C@@H]2N[C@H](C(=O)O)CC[C@H]2C)cc1,-0.398 (inactive)
16,O=C1C[C@H](c2ccccc2)[C@H](c2ccc(Br)cc2)O1,-0.142 (inactive)
17,CCCNC(=O)OC[C@H]1O[C@H](CCON=C[C@@H](NS(=O)(=O)c2ccc(C)cc2)[C@H](C)C=CCC(=O)OC)C=C[C@@H]1Oc1ccc(OC)cc1,5.01 (inactive)
18,CCOC(=O)[C@H](Cc1ccccc1)NC(=O)CCC1CC(OC(=O)NCCc2ccc(F)cc2)CC2(CCCC(COC(=O)NCCOc3ccccc3)O2)O1 (some centres not stated),-1.41 (inactive)

row,Compound,z-score
1,C=CC[C@@H]1C=C[C@H](Oc2ccc(C)cc2)[C@@H](COC(=O)NCc2cccc3ccccc23)O1,2.39 (inactive)
2,O=C1C2=CC[C@H]3C(=O)N(C[C@@H]4CCCO4)C(=O)[C@H]3[C@H]2[C@H](O)[C@@H]2O[C@H]12,-0.303 (inactive)
3,CSCC[C@@H]1NC(=O)CC=C[C@@H](C)COC(=O)[C@H](C)COC1=O,-0.274 (inactive)
4,COC(=O)[C@H](Cc1ccccc1)NC(=O)[C@@H](C)CO,0.0772 (inactive)
5,O=C1[C@H]2[C@H]3[C@H](O)[C@H](O)CC(=NOCc4ccccc4)[C@@H]3CC[C@H]2C(=O)N1c1cccc(Oc2ccccc2)c1,2.88 (inactive)
6,CC(C)C(=O)N[C@H]1CCCN1C(=O)C=Cc1ccccc1,1.35 (inactive)
7,CCN1C(=O)[C@H]2[C@H]3[C@H](O)[C@H](O)CC(=NOCC(C)C)[C@H]3CC[C@H]2C1=O,-0.135 (inactive)
8,C#CCCCON=C1[C@H]2CCn3c(=O)n(Cc4cc5c(cc4Cl)OCO5)c(=O)n3[C@H]2[C@H](O)[C@@H]2O[C@H]12,0.649 (inactive)
9,COC(=O)[C@H](C)NC(=O)CCC1CC(OC(=O)NCc2cccc3ccccc23)CC2(CCCC(COC(=O)NCCOc3ccccc3)O2)O1 (some centres not stated),7.46 (inactive)
10,CO[C@H]1COC(=O)CC=C[C@@H](C)COC(=O)[C@H]2CCCN2C(=O)CC=C[C@H]1C,-0.567 (inactive)
11,O=C1C[C@@H](O)[C@@H](O)[C@@H]2[C@@H]3C(=O)N(C4CCCCC4)C(=O)[C@@H]3CC[C@@H]12,0.733 (inactive)
12,CN1CCc2nc(-c3ccccc3)c(-c3ccccc3)cc2C1,0.296 (inactive)
13,CC(CCC(=O)OC[C@H]1O[C@H](C#Cc2ccccc2)C=C[C@@H]1Oc1ccc(C)cc1)=NOC(C)CN1CCCCc2nc(C)c(C)cc21 (some centres not stated),4.27 (inactive)
14,CO[C@@H]1C=CCC(=O)N[C@@H](C)C(=O)OC[C@@H](OC)[C@H](C)C=CCC(=O)OC[C@H]1C,-0.0896 (inactive)
15,CO[C@@H]1[C@H](O)CO[C@H]1C=Cc1ccccc1,2.7 (inactive)
16,CO[C@H]1COC(=O)[C@H](CCSC)NC(=O)CC=C[C@@H](C)[C@H](OC)COC(=O)[C@@H](OCc2ccccc2)C=C[C@@H]1C,0.463 (inactive)
17,COc1ccc(OC[C@H]2CN3[C@@H](CC[C@@H](C)[C@@H]3c3ccc(Br)cc3)C(=O)O2)cc1,2.04 (inactive)
18,COc1ccc(O[C@H]2C=C[C@@H](c3ccccc3)O[C@@H]2CO)cc1,2.91 (inactive)

# Source: PubChem BioAssay
